PfHsp90 set2: inhibits growth of yeast expressing Plasmodium falciparum Hsp90. inhibition, % at 9.4 µM. 310,000 tested, 0.32% active. AID 504621. S. cerevisiae expressing PfHsp90, BacTiter-Glo ATP, 48 h; yeast lacking PDR1 and PDR3 efflux regulators;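 active = every replicate shows inhibition above about 80%, whatever the replicate mean, limit read from the data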
EBI2 block: antagonists of human EBI2 receptor. P32249. EBI2 beta-arrestin recruitment, luminescence, 7a,25-OHC stimulated. inhibition, % at 5 µM. 360,000 tested, 0.81% active. AID 651636; in the data active = inhibition above about 38%;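 note: enzyme fragment complementation signal reports receptor beta-arrestin coupling in cells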
Target sequence (P32249 whole entry, looked up, the tested form may be a part): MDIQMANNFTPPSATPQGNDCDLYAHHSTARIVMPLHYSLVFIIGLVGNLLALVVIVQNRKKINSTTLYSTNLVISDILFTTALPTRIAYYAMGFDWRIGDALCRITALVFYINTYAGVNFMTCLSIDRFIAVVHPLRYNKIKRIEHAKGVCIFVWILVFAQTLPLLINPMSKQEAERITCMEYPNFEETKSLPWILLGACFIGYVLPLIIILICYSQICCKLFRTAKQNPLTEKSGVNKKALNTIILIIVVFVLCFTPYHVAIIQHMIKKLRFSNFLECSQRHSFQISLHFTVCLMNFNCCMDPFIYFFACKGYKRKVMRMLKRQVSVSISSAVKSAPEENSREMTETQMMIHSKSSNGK
TIM10 inh: inhibits growth of TIM10 yeast strain; 330,000 tested, 1.4% active; inhibition, % at 10 µM; AID 463195; S. cerevisiae TIM10 strain growth, BacTiter-Glo luminescence, 24 h;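 active = inhibition of 40% or more at the single tested concentration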;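 note: wild-type TIM10 isogenic control strain grown at permissive 25 °C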
SKKanGAS inh: inhibitors of SKKanGAS S. pyogenes growth in kanamycin (SK-promoter or general growth effect) | inhibition, % at 7.5 µM | AID 1662 | BacTiter-Glo, 6 h | 300,000 tested, 1.3% active;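 active = mean replicate score, as percent of positive control median, at least 50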;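 note: strain carries kanamycin resistance gene driven by streptokinase promoter and grows in 40 µg/ml kanamycin; loss of luminescence reflects streptokinase promoter inhibition or plain growth inhibition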
tim23-1 inh: inhibits growth of tim23-1 mutant yeast. inhibition, % at 20 µM. S. cerevisiae tim23-1 growth, BacTiter-Glo luminescence, 24 h. 330,000 tested, 1.3% active;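 active = growth inhibition of the mutant yeast at or above 50%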;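 note: temperature-sensitive mutant grown at 25 °C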
tim10-1 inh: growth inhibitors of tim10-1 mutant yeast. S. cerevisiae tim10-1 ts strain growth, BacTiter-Glo, 24 h. inhibition, % at 20 µM. 330,000 tested, 2.2% active. AID 463190;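 active = inhibition of at least 40%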;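 note: mutant grown at 25 °C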
A number is an active result; 0 = inactive; - = no result shown. Shown are actives, neighbours in structure and some others; about 4.7% of the full set was active somewhere.

SMILES	PfHsp90 set2	EBI2 block	TIM10 inh	SKKanGAS inh	tim23-1 inh	tim10-1 inh
CC(=O)c1cccc(NC(=O)COC(=O)CCC(=O)c2cccs2)c1	-	0	0	-	0	0
CN1C(=O)/C(=C/c2ccccc2Cl)Sc2ccc(C(=O)N3CCCC3)cc21	0	0	0	99	0	0
O=C(COc1ccc(F)cc1)N1CCCCCCC1	0	0	0	0	0	0
O=C(NNC1=Nc2ccccc2SC1)c1ccc(F)cc1	0	0	0	68.6	0	0
CC(=O)NCCn1c(SCc2ccccc2C)nc2ccccc2c1=O	0	0	0	0	0	0
O=C(Nc1ccccn1)c1ccc2c(c1)S(=O)(=O)c1ccccc1C2=O	0	0	0	0	0	0
N=C1S/C(=C\c2ccco2)C(=O)N1c1nccs1	0	0	0	81	0	0
Cc1ccc(Nc2nc(-c3cccnc3)cs2)cc1Cl	0	48.4	0	0	0	0
CN1CCN(c2nc(-c3cccnc3)nc3scc(-c4ccccc4)c23)CC1	0	0	0	0	0	0
CCOC(=O)C1CCCN(C(=S)NC2CCCC2)C1 (stereo not drawn)	0	0	0	0	0	0
COC(=O)[C@H]1[C@H](CCc2ccccc2)NC(=O)N(Cc2ccccc2)[C@@H]1C	0	0	-	73	-	-
COc1ccc(OCCC(=O)OCC(=O)NC2CCCCC2)cc1	-	0	0	-	0	0
Cc1ccc2nc(NC(=O)c3ccccc3F)sc2c1	0	0	0	0	0	0
CCOc1ccccc1C(=O)OCC(=O)Nc1nnc(-c2ccccc2)o1	-	0	0	77.2	0	0
O=C(NC12CC3CC(CC(C3)C1)C2)C1CCCN1C(=O)Nc1ccccc1 (stereo not drawn)	0	0	0	0	0	0
O=C(O)COc1ccccc1/C=C1\C(=O)Nc2ccc(Br)cc21	0	0	0	0	0	0
Nc1sc(-c2ccccc2)cc1C(=O)N/N=C/c1ccc(Cl)cc1	0	0	0	95	0	0
O=C(O)c1[nH]c2ccccc2c1C=NCc1ccccc1Cl	0	0	0	0	0	0
COc1ccccc1C(=O)NNC(=O)c1csc(N2CCOCC2)n1	0	0	0	0	0	0
O=C(Nc1nnc(-c2ccc(Br)cc2)o1)c1ccco1	-	0	0	93.8	0	0
CCn1c(/C=C/c2ccccc2)nc2ccccc21	0	0	0	0	0	0
O=C(C(Br)=Cc1ccccc1)c1ccccc1	-	69	-	-	-	-
O=C(CNC(=O)c1ccccc1F)OCCOc1cccc(Cl)c1	0	0	0	0	0	0
O=C(N/N=C/c1ccc([N+](=O)[O-])o1)c1ccc(NS(=O)(=O)c2cccs2)cc1	0	0	0	72	0	0
CCN(CC)CCN(C(=O)c1ccc2c(c1)CCCC2)c1nc2ccc(C)cc2s1	0	0	0	0	0	0
SMILES	PfHsp90 set2	EBI2 block	TIM10 inh	SKKanGAS inh	tim23-1 inh	tim10-1 inh
CCOc1ccc2nc(NC(=O)c3ccccn3)sc2c1	0	60	0	81	0	0
CC(=O)c1cccc(NC(=O)C(C)OC(=O)Cc2c[nH]c3ccccc23)c1 (stereo not drawn)	0	0	0	0	0	0
COc1ccccc1NS(=O)(=O)c1cc(NC(=O)C2CCCO2)ccc1C (stereo not drawn)	0	0	0	-	0	0
C/C(=N/NC(=O)CNC(=O)C(c1ccccc1)c1ccccc1)c1ccco1	0	0	0	55	0	0
Cc1ccc(NC(=O)COC(=O)C2CSC3(C)CCC(=O)N23)c(C)c1 (stereo not drawn)	0	0	0	-	0	0
COc1c(N2CCN(C(=S)Nc3ccc(F)cc3)C(C)C2)c(F)cc2c(=O)c(C(=O)O)cn(C3CC3)c12 (stereo not drawn)	0	0	0	115.3	0	0
CC1OC(Oc2ccc3ccc(=O)oc3c2-c2c(O)ccc3cc(Oc4ccc5ccc(=O)oc5c4)c(=O)oc23)C(O)C(O)C1O (stereo not drawn)	0	0	0	0	0	0
CCSc1nnc(NC(=O)c2ccccn2)s1	0	0	0	68	0	0
CCOC(=O)c1c(NC(=O)COC(=O)C2CC2C)sc(C)c1C (stereo not drawn)	0	0	0	0	0	0
N#Cc1ccc(-c2cccnc2)nc1SCC(=O)c1ccccc1	0	39.6	0	0	0	0
COc1ccc2nc(N/C(N)=N/C(=S)Nc3cccc(C)c3)nc(C)c2c1	0	0	0	0	0	0
Cc1cc(Br)ccc1SCC(=O)N1CCN(S(=O)(=O)c2ccccc2)CC1	0	83	0	0	0	0
O=C(COc1cccc2cccnc12)N/N=C1\SCC(=O)N1Cc1ccccc1	0	0	0	0	0	0
COc1ccc(CCNC(=O)c2ccccc2NC(=O)C2=C(C)OCCS2)cc1OC	0	0	0	0	0	0
O=S(=O)(NCc1ccccc1)c1ccc(Cl)cc1	0	0	0	0	0	0
Cc1ccnc2nc(C(=O)Nc3nnc(-c4ccc(Cl)cc4)o3)nn12	0	0	0	0	0	0
CN(c1ccccc1)S(=O)(=O)c1ccc(C(=O)Nc2nnc(-c3ccc(F)cc3)o2)cc1	-	-	0	103	0	0
FC(F)(F)c1cccc(Nc2cc(-c3ccccc3)nc3ncnn23)c1	0	0	0	0	0	0
Cc1cc(/C=C2\SC(=S)NC2=O)c(C)n1-c1cccc(O)c1	94	0	0	82	0	0
Cc1ccc(S(=O)(=O)N2CCCCC2)cc1NC(=O)Cn1ncc(Cl)c(Cl)c1=O	0	63	0	-	0	0
Fc1ccc2nc(Nc3nc4cc5c(cc4s3)OCCO5)sc2c1	0	0	0	50	0	0
CCOC(=O)C1=C(N)Oc2ccc3ccccc3c2C1c1cccc(O)c1 (stereo not drawn)	0	0	0	0	0	0
CC1(C(=O)OCC(=O)Nc2nc(-c3ccc(F)c(F)c3)cs2)CC1(Cl)Cl (stereo not drawn)	0	0	0	71.1	0	0
CC1CCN(c2ccccc2NC(=O)c2ccc(Br)o2)CC1	0	0	0	87.6	0	0
CC1CCCCC1NC(=O)C1CCCN(S(=O)(=O)c2ccc(-n3cnnn3)cc2)C1 (stereo not drawn)	0	0	0	0	0	0
O=C(COc1ccc2ccccc2c1)Nc1cccc(C(=O)Nc2ccccc2C(=O)O)c1	0	0	0	55.2	0	0
CCOc1cc(C(=O)CSc2nnc(CNc3ccc(Cl)cc3)o2)ccc1NC(=O)CC	0	56.3	0	0	0	0
COc1ccc(-c2nnn(CC(=O)N(CC3CCCO3)C(C(=O)NC(C)(C)C)c3ccco3)n2)cc1OC (stereo not drawn)	0	0	0	0	0	0
CCc1cccc(C)c1NC(=O)COC(=O)c1c2c(nc3ccccc13)/C(=C\c1cccs1)CCC2	0	0	0	0	0	0
COCCNC(=O)c1oc2ccc3c(c2c1C)C(O)CC(C)(C)O3 (stereo not drawn)	0	0	0	0	0	0

Bioassay records deposited in PubChem BioAssay by several laboratories.
